A number with no mark means an inactive call. For some of these results: Results with a measured potency or affinity are listed apart. Calls of active or inactive are those of the source. Unless noted, the rule behind the calls is not given here.

Consider 20 molecules from PubChem BioAssay.

Assay [1] can be described thus: antimalarial activity against Dd2 strain (AID 2302;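 active = growth inhibition above 50% at the single 2 µM test dose, taken to imply half-maximal potency below 2 µM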;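 note: 0% = DMSO untreated growth and 100% = chloroquine plus artemisinin killed control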). As to conditions: P. falciparum Dd2 in RBCs, LDH growth readout, 72 h; at 2 µM; active compounds read high.
The nature of assay [2]: human hepatoma cell viability loss – ATP luminescence, cytotoxicity control for P. falciparum antimalarial project, primary screen (AID 2303;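 active = inhibition above 50%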;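 note: 0% = DMSO wells and 100% = digitonin-killed cells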). The note with it: HepG2 viability, 24-48 h, at 10 µM, active compounds read high.
In assay [3] the target is L-lactate dehydrogenase (Plasmodium falciparum (isolate CDC / Honduras)) (UniProt Q27743). Briefly: PfLDH activity inhibition – cell lysate, 3D7 strain, counter-screen for P. falciparum growth inhibition project (AID 2304).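 Note: 0% = vehicle and 100% = reference inhibitor.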 The note with it: P. falciparum 3D7 crude extract, LDH APAD/NBT absorbance; at 2 µM; active compounds read high. On the technique in general: A counterscreen serves to expose hits that act by an unwanted route or on another target.

Assay [4] in a line: inhibition of 3D7 malaria parasite growth – strain 3D7 (AID 2306).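 Note: 0% = DMSO wells and 100% = chloroquine plus artemisinin control wells.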 As to conditions: P. falciparum 3D7 erythrocytic growth, LDH absorbance, 72 h; at 2 µM; active compounds read high.
Assay [5] concerns the target Calcium-dependent protein kinase 1 (Plasmodium falciparum (isolate 3D7)) (UniProt P62344). Briefly: PfCDPK1 kinase inhibitors, biochemical, TCAMS library (AID 1159585; cut-off not given, nearly all actives have IC50 up to about 0.98 µM;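 note: inhibitors leave more ATP so luminescence rises with inhibition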). The note with it: recombinant PfCDPK1, Kinase-Glo ATP depletion luminescence.
Assay [6] addresses Plasmodium falciparum protein kinase 6 (PK6, PF3D7_1337100) (UniProt Q8IDW1). Briefly: PfPK6 kinase inhibitors, biochemical, TCAMS library (AID 1159586). The note with it: recombinant PfPK6, Kinase-Glo ATP depletion luminescence. A general note: In Kinase-Glo more light means more ATP remaining.
The target of assay [7] is Protein kinase 7 (PK7), Plasmodium falciparum 3D7 (PF3D7_0213400) (UniProt Q7YTF7). Put plainly: inhibition of Plasmodium PK7 catalytic activity – biochemical, TCAMS antimalarial set, Kinase-Glo luminescence (AID 1159587). The note with it: recombinant PfPK7, Kinase-Glo ATP depletion luminescence.
Assay [8] addresses Calcium-dependent protein kinase 4 (Plasmodium falciparum (isolate 3D7)) (UniProt Q8IBS5). Briefly: PfCDPK4 kinase inhibitors, biochemical, TCAMS library (AID 1159588; cut-off not given, nearly all actives have IC50 up to about 0.91 µM). As to conditions: recombinant PfCDPK4, Kinase-Glo ATP depletion luminescence.

Sequence of Protein kinase 7 (PK7), Plasmodium falciparum 3D7 (PF3D7_0213400) (Q7YTF7 1-343): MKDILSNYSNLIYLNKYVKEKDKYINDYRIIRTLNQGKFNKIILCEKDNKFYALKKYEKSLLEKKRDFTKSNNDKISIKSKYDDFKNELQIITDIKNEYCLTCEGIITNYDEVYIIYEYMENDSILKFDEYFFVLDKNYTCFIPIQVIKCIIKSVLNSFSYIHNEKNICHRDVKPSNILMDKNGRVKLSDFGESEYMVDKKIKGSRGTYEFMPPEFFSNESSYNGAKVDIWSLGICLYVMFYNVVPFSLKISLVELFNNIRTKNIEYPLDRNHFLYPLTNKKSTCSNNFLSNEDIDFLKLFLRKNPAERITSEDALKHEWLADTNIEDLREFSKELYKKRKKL
Sequence of Plasmodium falciparum protein kinase 6 (PK6, PF3D7_1337100) (Q8IDW1 1-305): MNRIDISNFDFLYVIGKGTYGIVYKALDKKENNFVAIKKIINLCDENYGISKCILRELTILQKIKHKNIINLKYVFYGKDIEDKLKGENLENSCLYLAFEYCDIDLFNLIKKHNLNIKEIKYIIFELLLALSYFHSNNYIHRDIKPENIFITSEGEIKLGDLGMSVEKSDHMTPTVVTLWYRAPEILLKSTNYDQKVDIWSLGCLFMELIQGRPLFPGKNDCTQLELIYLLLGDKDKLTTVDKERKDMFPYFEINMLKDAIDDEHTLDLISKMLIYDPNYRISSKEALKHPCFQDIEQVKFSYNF
Sequence of L-lactate dehydrogenase (Plasmodium falciparum (isolate CDC / Honduras)) (Q27743 whole entry, looked up): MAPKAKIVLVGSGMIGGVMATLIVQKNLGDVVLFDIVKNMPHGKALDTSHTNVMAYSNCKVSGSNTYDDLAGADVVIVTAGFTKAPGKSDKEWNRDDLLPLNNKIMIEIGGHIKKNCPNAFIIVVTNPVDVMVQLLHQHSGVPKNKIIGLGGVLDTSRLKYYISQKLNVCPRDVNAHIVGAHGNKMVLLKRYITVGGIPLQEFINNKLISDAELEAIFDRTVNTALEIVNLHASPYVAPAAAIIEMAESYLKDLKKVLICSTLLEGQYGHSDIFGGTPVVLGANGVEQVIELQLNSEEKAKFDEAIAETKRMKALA
Sequence of Calcium-dependent protein kinase 4 (Plasmodium falciparum (isolate 3D7)) (Q8IBS5 whole entry, looked up): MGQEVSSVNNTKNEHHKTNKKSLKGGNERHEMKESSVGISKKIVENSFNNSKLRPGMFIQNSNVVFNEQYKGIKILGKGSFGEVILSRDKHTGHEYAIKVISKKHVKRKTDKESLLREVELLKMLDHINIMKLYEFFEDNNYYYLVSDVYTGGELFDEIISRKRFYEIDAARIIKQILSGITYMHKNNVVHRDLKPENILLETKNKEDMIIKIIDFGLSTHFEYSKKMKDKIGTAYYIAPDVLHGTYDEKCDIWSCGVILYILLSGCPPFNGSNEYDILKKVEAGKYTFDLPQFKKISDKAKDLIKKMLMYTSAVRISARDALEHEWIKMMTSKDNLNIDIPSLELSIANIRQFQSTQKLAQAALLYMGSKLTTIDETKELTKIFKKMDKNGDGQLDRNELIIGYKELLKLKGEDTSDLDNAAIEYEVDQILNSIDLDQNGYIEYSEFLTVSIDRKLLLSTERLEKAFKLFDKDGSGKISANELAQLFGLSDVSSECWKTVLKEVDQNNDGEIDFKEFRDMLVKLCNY
Sequence of Calcium-dependent protein kinase 1 (Plasmodium falciparum (isolate 3D7)) (P62344 whole entry, looked up): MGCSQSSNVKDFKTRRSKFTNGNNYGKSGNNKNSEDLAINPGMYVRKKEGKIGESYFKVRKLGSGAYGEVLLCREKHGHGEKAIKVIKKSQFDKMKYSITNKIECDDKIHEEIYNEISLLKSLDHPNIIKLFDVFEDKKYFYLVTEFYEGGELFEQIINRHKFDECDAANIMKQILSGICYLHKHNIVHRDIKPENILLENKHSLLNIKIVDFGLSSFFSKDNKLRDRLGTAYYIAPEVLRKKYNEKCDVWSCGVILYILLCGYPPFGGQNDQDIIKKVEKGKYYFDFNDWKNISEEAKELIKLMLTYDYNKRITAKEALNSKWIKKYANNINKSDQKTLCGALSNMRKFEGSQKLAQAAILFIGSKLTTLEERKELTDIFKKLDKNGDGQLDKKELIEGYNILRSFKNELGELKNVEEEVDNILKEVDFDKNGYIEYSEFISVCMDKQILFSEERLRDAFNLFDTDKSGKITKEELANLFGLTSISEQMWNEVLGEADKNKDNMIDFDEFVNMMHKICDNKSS

For the molecule `COc1ccc2nccc([C@@H](O)CN3CCC(NC(=O)c4cccc(C(=O)c5ccccc5)c4)CC3)c2c1`, the growth inhibition in assay [1] and in assay [4] was 99% (active) each time. Moreover, the figures for the inhibition in assay [2] and in assay [3] were 13% and 2%, respectively. The outcome in assay [5], in assay [6], in assay [7] and in assay [8] was inactive.
In the case of `Cc1cccc2[nH]c(-c3ccc(-c4ccc(NC(=O)N[C@@H]5C[C@H]5c5ccccc5)cc4)cc3)nc12`, the growth inhibition in assay [1] was 3%; in assay [4], 96% (active). The results for the inhibition in assay [2] and in assay [3] were 28% and -5%, respectively. The result in assay [5], in assay [6], in assay [7] and in assay [8] was inactive.
Consider `CN(C)c1ccc(CN2CCC(NC(=O)c3ccc(-c4cccc(C(F)(F)F)c4)s3)CC2)cc1`, for which the growth inhibition in assay [1] was 40%; in assay [4] it was 97% (active). Further, the inhibition was 90% (active) in assay [2] and -4% in assay [3]. Also, the result in assay [5], in assay [6], in assay [7] and in assay [8] was inactive.
On to `CCCCCN1CCC(CNS(=O)(=O)c2ccc(C(=O)Nc3cccc(C(F)(F)F)c3)cc2)CC1`, for which the results for the growth inhibition in assay [1] and in assay [4] were 13% and 98% (active), respectively. Also, the results for the inhibition in assay [2] and in assay [3] were 13% and -7%, respectively. For the same molecule, the result in assay [5], in assay [6], in assay [7] and in assay [8] was inactive.
Take `CCOc1ccc(NC(C)=O)c(O)c1`: the growth inhibition is 0% in assay [1] and 96% (active) in assay [4]. Also, the inhibition in assay [2] is 6%; in assay [3], -1%. Moreover, the result in assay [5], in assay [6], in assay [7] and in assay [8] was inactive.
For `Cc1cc(NCCCN2CCCC2=O)n2c(nc3ccccc32)c1C#N`, the growth inhibition in assay [1] was 48%; in assay [4], 93% (active). In addition, the inhibition in assay [2] is 4%; in assay [3], -1%. Moreover, the outcome in assay [5], in assay [6], in assay [7] and in assay [8] was inactive.
As to `O=C(Nc1cccc(-c2ccc(-c3nc4ccc(C(F)(F)F)cc4[nH]3)cc2)c1)c1ccoc1`, the growth inhibition was 42% in assay [1] and 98% (active) in assay [4]. Also, the inhibition was 76% (active) in assay [2] and -4% in assay [3]. For the same molecule, the result in assay [5], in assay [6], in assay [7] and in assay [8] was inactive.
For `CCOC(=O)c1cc(C(=O)OC)c2ccccn12`, the figures for the growth inhibition in assay [1] and in assay [4] were 2% and 97% (active), respectively. For the same molecule, the inhibition in assay [2] is 44%; in assay [3], -2%. Besides, the result in assay [5], in assay [6], in assay [7] and in assay [8] was inactive.
`Cc1ccc(CCC(C)NCC(O)c2cccc(C(F)(F)F)c2)cc1` (stereo not given): the values for the growth inhibition in assay [1] and in assay [4] were 98% (active) and 99% (active), respectively. For the same molecule, the inhibition was -17% in assay [2] and 4% in assay [3]. Moreover, the outcome in assay [5], in assay [6], in assay [7] and in assay [8] was inactive.
Regarding `COc1ccc2nccc(N3CCN(CCNCc4ccc5c(n4)NC(=O)CS5)CC3)c2n1`, the growth inhibition is 67% (active) in assay [1] and 100% (active) in assay [4]. In addition, the values for the inhibition in assay [2] and in assay [3] were 10% and 1%, respectively. Further, the result in assay [5], in assay [6], in assay [7] and in assay [8] was inactive.
For the molecule `COCCN1CCC(NCC(C)(C)c2nc(-c3ccc(Cl)c(O)c3)c(-c3ccncc3)[nH]2)CC1`, the growth inhibition in assay [1] is 47%; in assay [4], 102% (active). Also, the inhibition in assay [2] was -8%; in assay [3], -2%. Moreover, the result in assay [5], in assay [6], in assay [7] and in assay [8] was inactive.
Consider `COCC(C)n1c(SCC(=O)Nc2cc(C(F)(F)F)ccc2Cl)nc2ccccc2c1=O` (stereo not given), for which the growth inhibition is 96% (active) in assay [1] and 97% (active) in assay [4]. Further, the inhibition in assay [2] was 3%; in assay [3], 6%. The outcome in assay [5], in assay [6], in assay [7] and in assay [8] was inactive.
Consider `CCCc1cc(OC)c(CC2c3cc(O)c(Cl)cc3CCN2C)cc1OC` (stereo not given), for which the figures for the growth inhibition in assay [1] and in assay [4] were 99% (active) and 100% (active), respectively. In addition, the values for the inhibition in assay [2] and in assay [3] were 19% and -5%, respectively. The result in assay [5], in assay [6], in assay [7] and in assay [8] was inactive.
As to `Cc1[nH]c(C)c(-c2ccc(-c3ccccc3Cl)nc2)c(=O)c1Cl`, the growth inhibition in assay [1] was 97% (active); in assay [4], 98% (active). Also, the values for the inhibition in assay [2] and in assay [3] were -1% and -5%, respectively. In addition, the outcome in assay [5], in assay [6], in assay [7] and in assay [8] was inactive.
As for `CCCOc1ccc(C(F)(F)F)cc1NC(=O)c1nc2nc(C)cc(C)n2n1`, the growth inhibition is 88% (active) in assay [1] and 90% (active) in assay [4]. Besides, the figures for the inhibition in assay [2] and in assay [3] were 7% and -4%, respectively. The result in assay [5], in assay [6], in assay [7] and in assay [8] was inactive.
Regarding `COc1cccc2cc(C(=O)N[C@@H](CC(C)C)C(=O)N[C@H](/C=N/N3CC(=O)NC3=O)CC(C)C)oc12`, the values for the growth inhibition in assay [1] and in assay [4] were 64% (active) and 86% (active), respectively. Also, the inhibition is 3% in assay [2] and 2% in assay [3]. The result in assay [5], in assay [6], in assay [7] and in assay [8] was inactive.
Regarding `Cc1c(S(=O)(=O)Nc2cccc(CCN3CCCCC3CCN3CCCC3)c2)sc2ccc(Cl)cc12` (stereo not given), the results for the growth inhibition in assay [1] and in assay [4] were 10% and 93% (active), respectively. Further, the inhibition was 22% in assay [2] and 0% in assay [3]. Moreover, the outcome in assay [5], in assay [6], in assay [7] and in assay [8] was inactive.
As for `O=C([C@@H]1CCCCN1c1ccc([N+](=O)[O-])c2ccccc12)N1CCN(c2ncccn2)CC1`, the figures for the growth inhibition in assay [1] and in assay [4] were 5% and 97% (active), respectively. The figures for the inhibition in assay [2] and in assay [3] were 50% (active) and 5%, respectively. In addition, the outcome in assay [5], in assay [6], in assay [7] and in assay [8] was inactive.
Turning to `CN(C)CCN(Cc1ccc(-c2ccc(CNCCc3ccccc3)cc2)nc1)C(=O)CCC1CCCC1`, the growth inhibition is 89% (active) in assay [1] and 96% (active) in assay [4]. The inhibition was 98% (active) in assay [2] and -3% in assay [3]. For the same molecule, the result in assay [5], in assay [6], in assay [7] and in assay [8] was inactive.
On to `O=C(/C=C/c1ccc(Cl)c(Cl)c1)NCCCCCN1CCC(C(=O)Nc2ccc3c(c2)OCO3)CC1`, for which the growth inhibition in assay [1] is -3%; in assay [4] it was 92% (active). For the same molecule, the inhibition in assay [2] is 18%; in assay [3], 4%. Also, the outcome in assay [5], in assay [6], in assay [7] and in assay [8] was inactive.

What is called inhibition is the change of the read-out against control, counted positive when it falls.
